BAZ2B inh: BAZ2B (human) inhibition. AID 504333. AlphaScreen BAZ2B-H3K14Ac peptide displacement. Potency, µM (titrated, usually from 114 µM), inactives show top-dose activity change, negative = inhibition, hits mostly inhibitors. actives 4.4% (n = 360,000); further: on the % scale 0 is the no-effect control and ±100 the full control effect; nearly all actives have a fitted effect of over 60% in size
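Complex of BAZ2B and biotin-H3K14Ac (50 nM apiece) forms over 30 min at RT, then faces library compounds up to 110 uM for another 30 min; AlphaScreen beads added, 20 min dark incubation, luminescence read.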
JMJD2A Tudor: blocks the human JMJD2A Tudor domain; AlphaScreen JMJD2A-Tudor / H3K4me3 peptide binding; AID 504339; O75164; actives 4.4% (n = 390,000); Potency, µM (doses to about 114 µM), for the others: at the top dose activity change, negative = inhibition, hits mostly inhibitors; further: on the % scale 0 is the no-effect control and ±100 the full control effect; nearly all actives have a fitted effect of over 50% in size
G9a block: inhibitors of human histone lysine methyltransferase G9a; actives 8.8% (n = 350,000); G9a H3K9 monomethylation, AlphaScreen, 2 h; AID 504332; Potency, µM (highest dose often 102 µM), for the others: at the top dose activity, negative = inhibition, actives largely listed as inhibitors; further: on the % scale 0 is the no-effect control and ±100 the full control effect; nearly all actives have a fitted effect of over 75% in size
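Compounds were preincubated with 20 nM G9a for 15 min, after which biotinylated H3K9 peptide (500 nM) and SAM (20 uM) started a 2 h room-temperature reaction. Monomethylated product was quantified by antibody-based AlphaScreen chemiluminescence.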
Sfp PPTase inh: Sfp phosphopantetheinyl transferase inhibition; Q9F4F7; Biochemical Sfp PPTase activity, qHTS; Potency, µM, without a hit: largest response in the series, negative = inhibition, hits mostly inhibitors; actives 3.5% (n = 310,000);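 further: the enzyme is Sfp with the accession as filed and its product quenches rhodamine fluorescence; 0% = enzyme reaction without inhibitor and -100% = no enzyme wells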
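Fluorescence-quenching assay: 15 nM Sfp-PPTase preincubated 15 min at room temperature with compound, then 5 uM rhodamine-CoA and 12.5 uM BHQ-2-labelled YbbR peptide added. Fluorescence (ex 525/em 598 nm) read at start and after 30 min; difference gives rate.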
TDP1 inh: inhibitors of human tyrosyl-DNA phosphodiesterase TDP1; Potency, µM (doses to about 130 µM), without a hit: top-dose activity change, negative = inhibition, usual class: inhibitors; AID 485290; actives 0.28% (n = 350,000); recombinant TDP1, AlphaScreen DNA substrate cleavage; Q9NUW8; further: on the % scale 0 is the no-effect control and ±100 the full control effect; nearly all actives have a fitted effect of over 40% in size
Target sequence (Q9NUW8 whole entry, looked up): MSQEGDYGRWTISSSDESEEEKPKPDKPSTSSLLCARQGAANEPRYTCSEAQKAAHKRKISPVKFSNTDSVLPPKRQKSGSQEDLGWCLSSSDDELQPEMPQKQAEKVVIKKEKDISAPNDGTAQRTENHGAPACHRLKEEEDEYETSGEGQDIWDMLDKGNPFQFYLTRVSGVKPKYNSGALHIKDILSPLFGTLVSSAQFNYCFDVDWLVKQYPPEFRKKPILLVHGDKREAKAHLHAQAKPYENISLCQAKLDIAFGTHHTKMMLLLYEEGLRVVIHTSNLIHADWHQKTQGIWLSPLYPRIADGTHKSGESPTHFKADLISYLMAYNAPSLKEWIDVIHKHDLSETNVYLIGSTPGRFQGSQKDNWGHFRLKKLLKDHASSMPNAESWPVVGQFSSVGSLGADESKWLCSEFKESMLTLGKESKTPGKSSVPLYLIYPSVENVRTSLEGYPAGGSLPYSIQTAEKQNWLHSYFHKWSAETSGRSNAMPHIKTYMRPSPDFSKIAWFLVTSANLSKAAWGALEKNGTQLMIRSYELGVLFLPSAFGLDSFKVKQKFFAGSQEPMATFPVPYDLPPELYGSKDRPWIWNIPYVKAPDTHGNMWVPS
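E. coli-derived human Tdp1, 1 nM final. Cpd preinc 15 min RT; substrate 15 nM final, 5 min RT; AS bead mix 10 ug/ml final, 10 min RT. Signal loss = tyrosine-FITC cleavage. No-enzyme wells = max signal.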
HP1b binding inh: blocks HP1-beta chromodomain binding to methylated histone tails. P83916. AlphaScreen HP1-beta / biotin-H3K9me3 peptide binding. Potency, µM (highest dose often 114 µM), for inactives: top-dose activity change, negative = inhibition, actives largely listed as inhibitors. actives 0.56% (n = 390,000). AID 540317; further: nearly all actives have a fitted effect of over 70% in size
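Compound inhibition of the preformed complex between 50 nM HP1-beta and 50 nM biotinylated H3K9me3 peptide was read by AlphaScreen. Buffer was PBS pH 7.4 with 0.01% Tween-20. Incubations ran 30 min at room temperature, with 10 ug/mL donor/acceptor beads.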
* hit, by the source's call; ? = inconclusive; · = no result given; [ ] = another dose, or the depositor's remark. A selection: hits, their analogues and other compounds. The true share with any hit is near 12%. The call rests on the fitted dose curve; in most records, active means well fitted curve in the direction sought with a large enough effect; inconclusive means small, poorly fitted or top-dose-only effect, or another doubt; inactive means no such curve, though single readings can be large; an effect the other way counts as inactive or inconclusive. Potency means the concentration at half of the fitted maximal effect.

SMILES | BAZ2B inh | JMJD2A Tudor | G9a block | Sfp PPTase inh | TDP1 inh | HP1b binding inh
N=C1S/C(=C\c2cn[nH]c2-c2ccc(F)cc2)C(=O)N1c1ccccc1F | -2% | 89µM* | -6% | -1% | 1% | 6%
C/C(=N\NC(=O)c1ccncc1)c1ccc(N2CCOCC2)cc1 | 3% | -3% | 28%[12.7 µM] | · | 0% | -1%
Cc1nc(N2N=C(c3ccc(Cl)cc3)CC2c2ccco2)sc1C(=O)N(C)C (centres undefined) | 15% | 16% | -3% | 25µM* | -2% | 95%
Cc1ccc2cc(CN(CC3CCCO3)C(=S)NCc3ccco3)c(=O)[nH]c2c1 (centres undefined) | -34% | -20% | ? | 45µM* | 3% | ?
CN1C(=O)/C(=C\c2ccc(N(C)C)cc2)OC1=S | 11% | 25µM* | 77% | 15% | · | 13%
Cn1c2ccccc2c(=O)c2c(=O)n(Cc3ccco3)c(-c3ccc(Cl)cc3Cl)nc21 | -15% | · | -27% | 8.9µM* | -1% | ·
O=C(CCCSc1nnc(-c2cccs2)n1CC1CCCO1)c1ccccc1 (centres undefined) | -5% | 79µM* | -45%[2.33 µM] | -13% | 2% | 34%
COc1ccc([S+](=O)([O-])N2CCN([S+](=O)([O-])c3ccc4c(c3)OCCO4)CC2)c(OC)c1 | · | -25% | · | · | · | ·
CC/C(=N\Nc1ccnc2cc(Cl)ccc12)c1ccc(O)cc1 | ? | ? | 28µM* | 4% | · | -34%
CCC(C)NC(=S)N1CCN(C(c2ccccc2)c2ccccc2)CC1 (centres undefined) | -7% | -1% | -5% | 2% | 4% | 29%
COc1ccc(NC(=O)CN(C)C(=O)c2ccc3[nH]c4c(c3c2)CC(C)CC4)cc1 (centres undefined) | ? | ? | 45µM* | · | 0% | ?
COC(=O)CNC(c1ccccc1)c1cc(Br)ccc1NC(=O)CNC(=O)OCc1ccccc1 (centres undefined) | -12% | -10%[57.1 µM] | 5%[59 µM] | 2% | 5% | 24%
O=C(/C=C1\NC2(CCCC2)Cc2ccccc21)C(=O)N/N=C/c1ccc(O)c(O)c1 | 40µM* | 10µM* | 11µM* | 3% | -3% | ?
COc1cc(OC)c2c(-c3ccccc3)cc(=O)oc2c1C(CCN1CCCC1)c1ccc2c(c1)OCO2 (centres undefined) | -38% | ? | -47%[59 µM] | ? | 14% | -9%
CN1CCN(c2ncc3nc(CCc4ccccc4)c(=O)n(Cc4ccc(F)cc4)c3n2)CC1 | · | · | -9%[12.7 µM] | -14% | · | ·
CCOc1ccccc1NC(=O)CSc1nc2c(sc3ccccc32)c(=O)n1CCCC(=O)NC1CCCC1 | -18% | -11% | -40%[59 µM] | · | 1% | 26%
S=C1NCCNC(=S)NCCOCCOCCOCCN1 | 14% | 1% | 25µM* | 18% | 3% | 40%
Cc1ccc(-c2cc(C(=O)N3CCN(c4ncccn4)CC3)c3ccccc3n2)cc1 | -35% | -13% | 45µM* | -20% | 7% | 26%
O=C(CCC(=O)OCc1ccc(Br)cc1)Nc1ccccc1 | 8% | 50µM* | 12%[59 µM] | 1% | -8% | 16%
COc1ccc(C2/C(=C(/O)c3ccccc3)C(=O)C(=O)N2CC(C)O)c(OC)c1 (centres undefined) | -25% | 18µM* | ? | -4% | -2% | 11%
Cn1c(=O)c2c(nc(N3CCOCC3)n2Cc2c(F)cccc2Cl)n(C)c1=O | -3% | -4% | 10% | 6% | 5% | 28%
CCOC(=O)c1ccccc1NC(=O)N1CCOc2ccc(Cl)cc21 | -32% | -20% | ? | · | 8% | 35%
Cc1[nH]c2ccccc2c1Cc1nnc(SCc2ccccc2)o1 | ? | ? | 71µM* | -5% | 8% | -3%
CCN(C(=O)CSc1nnc(-c2cccc(F)c2)n1N)c1c(N)n(Cc2ccccc2)c(=O)[nH]c1=O | · | 3% | · | · | · | 66%
COc1cccc(C(=O)NC(=S)Nn2cnnc2)c1OC | ? | -6% | 14µM* | 22µM* | -1% | 15%
Cc1ccc(S(=O)(=O)N2CCN(C(=O)CN3CCN(c4ccc(O)cc4)CC3)CC2)cc1 | · | 45µM* | · | · | · | ?
CSc1nc(C(=O)N2CCCC(N3CCN(c4ccccc4C)CC3)C2)cs1 (centres undefined) | -29% | -19% | 3% | 3% | 7% | 17%

Screens from PubChem BioAssay.
